This note sets out measurements from PubChem BioAssay (Tox21).

The structures appear in SMILES notation. Records with an inconclusive call do not appear. Calls of active or inactive are those of the source. Unless noted, calls follow the shape of the dose curve; as a rule, active = well fitted curve in the direction sought with a large enough effect in the repeat runs; inconclusive = weak or mixed curves; inactive = no such curve, though single readings can be large; an effect the other way counts as inactive or inconclusive.

A short description of assay [1]: qHTS assay to test for compound auto fluorescence at 535 nm (green) in HEK293 cells (AID 720680). (qHTS replaces the single test concentration by a dilution series.)
The nature of assay [2]: qHTS assay to test for compound auto fluorescence at 535 nm (green) in HEK293 cell free culture (AID 720682). A digest of the protocol: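 Compounds were pin-transferred into cell-free DMEM with 10% FBS, and green fluorescence was read at excitation 485 nm and emission 535 nm. Intensities were expressed as fluorescein-equivalent values.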
Assay [3] is described as follows: qHTS assay to test for compound auto fluorescence at 590 nm (red) in HEK293 cell free culture (AID 720683). A digest of the protocol: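 Cell-free wells of DMEM with 10% FBS received compound, and intrinsic fluorescence was read at excitation/emission 540/590 nm. Values expressed as equivalence to Rose Bengal sodium.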
The nature of assay [4]: qHTS assay to test for compound auto fluorescence at 590 nm (red) in HepG2 cell free culture (AID 720684). A digest of the protocol: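 Compounds are added to culture medium (MEM, 10% FBS) lacking cells, then fluorescence is read at excitation 540 nm, emission 590 nm, with Rose Bengal sodium as the equivalency standard.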
The nature of assay [5]: qHTS assay to test for compound auto fluorescence at 460 nm (blue) in HepG2 cell free culture (AID 720685). A digest of the protocol:
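Compound (23 nL) or DMSO pinned into cell-free MEM with 10% FBS; blue fluorescence read at 405/460 nm excitation/emission, expressed as auto-fluorescence equivalency to triamterene.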

A short description of assay [6]: qHTS assay to test for compound auto fluorescence at 535 nm (green) in HepG2 cell free culture (AID 720686).
Assay [7] is described as follows: qHTS assay to test for compound auto fluorescence at 460 nm (blue) in HepG2 cells (AID 720687). In a few lines: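 HepG2 cells in MEM with 10% FBS, attached overnight at 37 C, were exposed to compound or DMSO for 1 hr at 37 C, 5% CO2. Blue fluorescence was read at 405/460 nm, with triamterene as reference fluorophore.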
Assay [8] concerns the target Glucocorticoid receptor (Homo sapiens) (UniProt P04150). The assay is described as follows: qHTS assay to identify small molecule agonists of the glucocorticoid receptor (GR) signaling pathway (AID 720691; active = well fitted activation curve with a large enough effect in the signal ratio in the repeat runs, not every such curve was filed as active; the % refers to the signal ratio). A digest of the protocol: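 Fluorescence intensity from LiveBLAzer B/G FRET substrate (2 h, room temperature) reports beta-lactamase expression driven by the glucocorticoid response element in GR-bla HeLa cells after 18 h compound exposure at 37 C.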

Assay [9] shares this target. The assay is described as follows: qHTS assay to identify small molecule antagonists of the glucocorticoid receptor (GR) signaling pathway (AID 720692; active = well fitted inhibition curve with a large enough effect in the signal ratio in the repeat runs, not every such curve was filed as active; the % refers to the signal ratio; also: potency is read from the fitted curve at half-maximal effect). In a few lines: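 HeLa GR-bla cells; cmpd + dex 5 nM final, 18 h 37 C; LiveBLAzer B/G FRET substrate 2 h RT; fluorescence intensity read. Antagonist mode, qHTS.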
Assay [10] is described as follows: qHTS assay to identify small molecule antagonists of the glucocorticoid receptor (GR) signaling pathway - cell viability counter screen (AID 720693). Also: nearly all actives have a fitted effect of over 55% in size.
The nature of assay [11]: qHTS assay for identifying genotoxic compounds that show differential cytotoxicity against isogenic chicken DT40 cell lines with known DNA damage response pathways - Rad54/Ku70 mutant cell line (AID 743015). Also: nearly all actives have a fitted effect of over 60% in size. Also: potency is read from the fitted curve at half-maximal effect.
A short description of assay [12]: qHTS assay to identify small molecule antagonists of the androgen receptor (AR) signaling pathway using the MDA cell line - cell viability counter screen (AID 743041; also: nearly all actives have a fitted effect of over 45% in size). In a few lines: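 Same-well cytotoxicity was assessed by CellTiter-Fluor in MDA-kb2 AR-luc cells after 16 h of compound treatment under R1881 agonism.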
Assay [13] in a line: qHTS assay for identifying genotoxic compounds that show differential cytotoxicity against isogenic chicken DT40 cell lines with known DNA damage response pathways - wild type cell line (AID 743012). Also: nearly all actives have a fitted effect of over 60% in size. Also: potency is read from the fitted curve at half-maximal effect. A digest of the protocol:
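Wild type DT40, 300 cells/well, ~0.5 h settle at 37 C/5% CO2; compounds in DMSO added by pintool; 40 h at 37 C/5% CO2; CellTiter-Glo, 30 min RT; luminescence.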

Assay [14] is described as follows: qHTS assay for identifying genotoxic compounds that show differential cytotoxicity against isogenic chicken DT40 cell lines with known DNA damage response pathways - Rev3 mutant cell line (AID 743014). Also: nearly all actives have a fitted effect of over 55% in size. Also: potency is read from the fitted curve at half-maximal effect.
The nature of assay [15]: qHTS assay to identify small molecule antagonists of the androgen receptor (AR) signaling pathway - cell viability counter screen (AID 743033; also: nearly all actives have a fitted effect of over 45% in size).
Assay [16] addresses Androgen receptor (Homo sapiens) (UniProt P10275). The assay can be described thus: qHTS assay to identify small molecule agonists of the androgen receptor (AR) signaling pathway (AID 743036; active = well fitted activation curve with a large enough effect in the signal ratio in the repeat runs, with a control signal flat, not every such curve was filed as active; the % refers to the signal ratio). A digest of the protocol: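 Activation was read as beta-lactamase FRET signal from LiveBLAzer B/G substrate, added for 2 h at room temperature. Before that, GeneBLAzer AR-UAS-bla GripTite (HEK293) cells had 16 h compound exposure at 37C.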

Assay [17] shares this target. The assay can be described thus: qHTS assay to identify small molecule agonists of the androgen receptor (AR) signaling pathway using the MDA cell line (AID 743040; also: nearly all actives have a fitted effect of over 20% in size). A digest of the protocol:
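Human breast carcinoma MDA-kb2 reporter cells (MMTV-luc, AR/GR elements) were treated for 16 h at 37C in 0% CO2 following a 5 h settling period. Signal was quantified by ONE-Glo luminescence.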

Assay [18] has the same target. The assay can be described thus: qHTS assay to identify small molecule antagonists of the androgen receptor (AR) signaling pathway using the MDA cell line (AID 743042; also: nearly all actives have a fitted effect of over 55% in size). In a few lines:
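MDA-kb2 breast carcinoma cells carrying MMTV-luciferase (AR/GR responsive) were co-treated with compounds and the agonist R1881 for 16 h at 37C. Inhibition read as ONE-Glo luminescence; CellTiter-Fluor fluorescence measured in parallel for cytotoxicity.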

Sequence of Glucocorticoid receptor (Homo sapiens) (P04150 whole entry, looked up): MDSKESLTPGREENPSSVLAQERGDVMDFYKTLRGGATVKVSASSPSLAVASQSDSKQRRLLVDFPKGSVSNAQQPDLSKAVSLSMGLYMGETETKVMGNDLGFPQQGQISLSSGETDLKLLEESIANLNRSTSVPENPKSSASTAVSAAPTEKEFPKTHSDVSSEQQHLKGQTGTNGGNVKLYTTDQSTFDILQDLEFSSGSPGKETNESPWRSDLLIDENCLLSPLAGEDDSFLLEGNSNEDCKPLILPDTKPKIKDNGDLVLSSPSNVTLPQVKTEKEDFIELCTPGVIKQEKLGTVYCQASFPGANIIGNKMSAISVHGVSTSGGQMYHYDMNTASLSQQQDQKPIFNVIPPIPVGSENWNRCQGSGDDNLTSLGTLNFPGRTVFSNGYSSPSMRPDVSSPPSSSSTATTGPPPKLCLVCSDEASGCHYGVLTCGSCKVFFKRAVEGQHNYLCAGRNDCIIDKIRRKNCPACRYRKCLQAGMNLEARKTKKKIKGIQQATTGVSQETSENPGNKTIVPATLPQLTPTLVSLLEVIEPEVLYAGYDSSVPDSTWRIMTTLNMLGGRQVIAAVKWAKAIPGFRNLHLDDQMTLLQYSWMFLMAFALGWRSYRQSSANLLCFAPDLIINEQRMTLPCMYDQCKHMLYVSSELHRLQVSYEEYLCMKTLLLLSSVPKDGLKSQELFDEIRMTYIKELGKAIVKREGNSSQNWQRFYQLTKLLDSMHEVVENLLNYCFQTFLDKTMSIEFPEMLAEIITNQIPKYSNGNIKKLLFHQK
Sequence of Androgen receptor (Homo sapiens) (P10275 whole entry, looked up): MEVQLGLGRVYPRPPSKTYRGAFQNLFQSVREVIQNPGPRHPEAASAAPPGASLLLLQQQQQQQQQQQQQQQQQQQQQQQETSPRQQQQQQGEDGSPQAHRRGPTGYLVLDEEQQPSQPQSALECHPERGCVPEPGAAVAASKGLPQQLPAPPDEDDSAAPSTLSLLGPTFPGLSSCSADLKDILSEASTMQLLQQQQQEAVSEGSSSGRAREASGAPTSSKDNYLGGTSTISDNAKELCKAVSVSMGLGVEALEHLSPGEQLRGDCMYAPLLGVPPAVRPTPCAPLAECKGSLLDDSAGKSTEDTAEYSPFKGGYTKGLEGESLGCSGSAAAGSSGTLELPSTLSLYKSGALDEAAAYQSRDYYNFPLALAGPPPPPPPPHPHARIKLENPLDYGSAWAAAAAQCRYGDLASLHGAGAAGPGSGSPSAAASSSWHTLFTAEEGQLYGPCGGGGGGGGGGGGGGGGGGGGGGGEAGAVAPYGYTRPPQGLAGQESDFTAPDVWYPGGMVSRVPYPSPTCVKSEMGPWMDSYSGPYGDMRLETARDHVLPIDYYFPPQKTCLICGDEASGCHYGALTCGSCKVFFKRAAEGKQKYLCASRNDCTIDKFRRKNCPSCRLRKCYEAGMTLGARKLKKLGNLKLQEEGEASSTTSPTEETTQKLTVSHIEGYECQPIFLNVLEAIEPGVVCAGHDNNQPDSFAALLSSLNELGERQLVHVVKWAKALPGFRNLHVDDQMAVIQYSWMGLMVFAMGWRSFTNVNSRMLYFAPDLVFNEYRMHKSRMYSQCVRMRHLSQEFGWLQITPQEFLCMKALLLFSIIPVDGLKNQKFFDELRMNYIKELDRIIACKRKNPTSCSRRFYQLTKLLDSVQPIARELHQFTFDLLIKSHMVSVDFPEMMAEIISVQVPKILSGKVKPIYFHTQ

For `Cc1ncc(CNC(=O)N(CCCl)N=O)c(N)n1`, the outcome in assay [1], in assay [2], in assay [3], in assay [4], in assay [5] and in [6] was inactive. The call in [7] and in assay [8] was inactive. The Potency entry in assay [9], in assay [10], in [11] and in assay [12] was “inactive” each time.
In the case of `O=C1OC(=O)C2C1C1(Cl)C(Cl)=C(Cl)C2(Cl)C1(Cl)Cl` (stereo unspecified), the compound was called inactive in assay [1], in assay [2], in assay [3], in assay [4], in assay [5] and in assay [6]. For the same compound, the compound was classed as inactive in assay [7] and in assay [8]. Moreover, the Potency entry in [10], in assay [13], in assay [14], in assay [11] and in assay [12] was “inactive” throughout.
On to `Cc1coc2c1CCC(C)C2` (stereo unspecified), for which the compound was classed as inactive in assay [1], in assay [2], in [3], in [4], in assay [5] and in assay [6]. The outcome in [7] and in assay [8] was inactive. Besides, the Potency result in assay [10], in assay [13], in [14], in assay [11], in assay [15] and in assay [12] was “inactive” each time.
Turning to `CCOP(=S)(OCC)Oc1ncn(-c2ccccc2)n1`, the compound was called inactive in assay [1], in assay [2], in assay [3], in assay [4], in [5] and in assay [6]. Besides, the compound was called inactive in [7], in assay [16] and in [18]. For the same compound, the Potency entry in assay [10], in assay [17] and in [12] was “inactive” each time. Further, the Potency in [13] is 61.1 µM (active); in [14], 34.4 µM (active); in [11], 48.6 µM (active).
With `CCOP(=S)(OCC)Oc1cc(-c2ccccc2)on1`, the call in [1], in assay [2], in assay [3], in [4], in assay [5] and in assay [6] was inactive. Besides, the compound was called inactive in assay [7] and in assay [8]. Besides, the Potency entry in assay [10] and in assay [12] was “inactive” in each case. For the same compound, the figures for the Potency in [13], in [14] and in assay [11] were 68.6 µM (active), 61.1 µM (active) and 68.6 µM (active), respectively.
For `Cc1ncc2n1-c1ccc(Cl)cc1C(c1ccccc1F)=NC2`, the outcome in assay [1], in [2], in assay [3], in assay [4], in assay [5] and in [6] was inactive. The compound was called inactive in [7] and in [8]. The Potency in assay [9] is 16.9 µM (active). Moreover, the Potency entry in assay [10], in assay [14], in assay [15] and in assay [12] was “inactive” in each case.
On to `ClCC(Cl)(Cl)Cl`, for which the outcome in assay [1], in [2], in assay [3], in assay [4], in assay [5] and in assay [6] was inactive. Further, the outcome in assay [7] and in assay [8] was inactive. The Potency entry in assay [9], in [10], in assay [13], in [14], in assay [11] and in [12] was “inactive” each time.
As for `CC(=O)CC(c1ccc(Cl)cc1)c1c(O)c2ccccc2oc1=O` (stereo unspecified), the compound was called inactive in assay [1], in assay [2], in assay [3], in assay [4], in assay [5] and in assay [6]. Moreover, the compound was classed as inactive in assay [7] and in [8]. The Potency result in assay [9], in assay [10], in [13], in [14], in assay [11] and in assay [12] was “inactive” in each case.
For the compound `Nc1cnn(-c2ccccc2)c(=O)c1Cl`, the call in assay [1], in assay [2], in assay [3], in assay [4], in assay [5] and in [6] was inactive. The compound was classed as inactive in [7] and in assay [8]. Besides, the Potency entry in [9], in assay [10], in assay [13], in assay [11], in assay [15] and in assay [12] was “inactive” throughout.
For the compound `CS(=O)(=O)c1cc(C(F)(F)F)ccc1C(=O)c1cnoc1C1CC1`, the outcome in assay [1], in assay [2], in [3], in assay [4], in [5] and in [6] was inactive. Besides, in assay [7], the call was inactive. Moreover, the Potency entry in assay [9], in [10], in assay [11], in assay [15] and in [12] was “inactive” throughout.
For the compound `CC(C=O)Cc1ccc2c(c1)OCO2` (stereo unspecified), the compound was called inactive in assay [1], in assay [2], in [3], in assay [4], in assay [5] and in assay [6]. For the same compound, the outcome in assay [7] and in [8] was inactive. In addition, the Potency entry in assay [13], in assay [11], in assay [15] and in assay [12] was “inactive” throughout.
For `CCOC(=O)N(C)C(=O)CSP(=S)(OCC)OCC`, the outcome in assay [1], in assay [2], in assay [3], in assay [4], in assay [5] and in assay [6] was inactive. Moreover, the outcome in [7] and in assay [8] was inactive. The Potency result in [9], in [10] and in assay [12] was “inactive” throughout. Also, the Potency in assay [13] is 30.6 µM (active); in [11], 24.3 µM (active).
`[Cl][Sn]([Cl])([Cl])[Cl]`: the result in [1], in assay [2], in [3], in [4], in assay [5] and in [6] was inactive. Also, in [7], the compound was classed as inactive. The Potency result in [13], in assay [14], in assay [11], in assay [15] and in assay [12] was “inactive” each time.
